A selection: hits, their analogues and other compounds. The true share with any hit is near 2.9%.
DRV1 agonist: activates human resolvin D1 receptor GPR32 | O75388 | CHO-K1 GPR32 beta-arrestin PathHunter luminescence, 90 min; zero percent set by DMSO-only wells | activation, % at 76.9 µM | hit rate 2.5% among 48,000 | AID 1346428;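 active = activation of at least 60% and not above a set upper limit, about 1 call in 100 departs from these limits; inconclusive = activation of 40% to 60%, or above that upper limit; inactive = activation under 40%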; note: 0% is about no effect
Target sequence (O75388 whole entry, looked up): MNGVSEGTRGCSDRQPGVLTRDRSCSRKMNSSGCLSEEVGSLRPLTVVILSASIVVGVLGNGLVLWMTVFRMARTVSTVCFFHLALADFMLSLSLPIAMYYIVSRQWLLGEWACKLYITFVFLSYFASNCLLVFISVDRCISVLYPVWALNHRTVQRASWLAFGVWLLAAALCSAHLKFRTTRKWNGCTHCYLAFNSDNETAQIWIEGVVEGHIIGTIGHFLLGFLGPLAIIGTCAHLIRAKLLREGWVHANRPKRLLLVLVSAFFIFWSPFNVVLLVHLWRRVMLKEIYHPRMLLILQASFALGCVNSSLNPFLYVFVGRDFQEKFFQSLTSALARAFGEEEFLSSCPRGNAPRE
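Readings come from a cell-based beta-arrestin complementation format: CHO-K1 GPR32 stable cells (2,500/well) treated 90 min with compounds, then beta-Gal substrate added for 1 h before chemiluminescence imaging.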
FH mod: Identification of activators of human fumarate hydratase by quantitative high-throughput screening | Fumarate hydratase, mitochondrial (Homo sapiens), P07954 | FH coupled MDH/diaphorase resazurin fluorescence, 15 min | Potency, µM (doses to about 79.9 µM), inactives show at the top dose activity change, negative = inhibition, usual class: inhibitors | hit rate 0.22% among 54,000; note: potency is the fitted concentration of half-maximal effect; % is set by controls: 0 for no effect and ±100 for the full control effect; the screen sought activators but most active calls are inhibition curves; nearly all actives have a fitted effect of over 45% in size
p53null 32C tox: kills p53 null cells at the permissive temperature. H1299-neo p53 null cells, ATP luminescence, 24 h, 32C. Potency, µM (titrated, usually from 46.1 µM), for inactives: at the highest dose activity change, negative = cytotoxicity, hits mostly cytotoxic. hit rate 0.62% among 55,000. AID 903;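 note: potency is the fitted concentration of half-maximal effect; 0% = DMSO only and -100% = full killing by 100 µM tamoxifen; nearly all actives have a fitted effect of over 55% in size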
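Overnight 37C seeding (600 cells/well) of H1299-neo preceded a 24 hr, 32C exposure to compounds up to 46 uM. ATP levels, read by luminescence after 20 min at RT, indicated surviving cells.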
p53null 39C kill: selectivity test: cytotoxicity in p53 null cells, nonpermissive temperature. AID 904. hit rate 0.97% among 55,000. H1299 p53-null (neo) cells, 39C, ATPlite viability, 24 h. Potency, µM (series often up to 46.1 µM), inactives show top-dose activity, negative = cell killing, usual class: cytotoxic;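 note: potency is the fitted concentration of half-maximal effect; 0% = DMSO only and -100% = full killing by 100 µM tamoxifen; nearly all actives have a fitted effect of over 50% in size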
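Temperature-shift cytotoxicity format: compound titrations on p53-null or A138V-expressing H1299 cells held 24 hr at 39C, cell ATP then measured, AC50 from Hill model.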
* marks the source's active call; other numbers are inactive results; ? = inconclusive; . = not tested or not shown; ! = a repeat was not active; [ ] = remark or other dose. Unless noted, calls come from the whole dose curve; as a rule, active = well fitted curve in the direction sought with a large enough effect; inconclusive = small, poorly fitted or top-dose-only effect, or another doubt; inactive = no such curve, though single readings can be large; an effect the other way counts as inactive or inconclusive.

SMILES	DRV1 agonist	FH mod	p53null 32C tox	p53null 39C kill
CC(C)CNc1ncnc2onc(-c3ccc(Cl)cc3)c12	90.1*	1.5%	-9.1%	3.7%
COc1ccc(-c2nc3ccccc3n2Cc2ccc(C(C)C)cc2)cc1	-35.4	?	9.4%	?
COc1ccc2nc(C)cc(Nc3ccc(Cl)c(Cl)c3)c2c1	12.8	-3.5%	?	12.6µM*
COc1ccccc1NC(=O)CSc1ncc(CO)n1Cc1ccc(F)cc1	65.3*	2.5%	-5.0%	?
CC(=O)c1cccc(NC(=O)c2nc3ccccc3n(C)c2=O)c1	62.1*	-2.5%	2.82µM*	2.51µM*
CCCCN1CC(c2nc3ccccc3n2CCCCOc2cccc(C)c2C)CC1=O (stereo unspecified)	109.2*	?	-3.1%	-3.4%
C=CCc1cccc2cc(-c3nc4ccc(C(=O)O)cc4[nH]3)c(=O)oc12	16.1	7.08µM*	?	?
C=C1C(=O)O[C@H]2/C=C(/C)[C@@H](OC(C)=O)C/C=C(\C)C[C@@H](OC(=O)/C(=C/C)COC(=O)/C(=C/C)CO)[C@@H]12	.	-4.6%[53.3 µM]	.	.
CCCN(CCC)C(=O)c1c[nH]c2ccc(S(=O)(=O)N(C)c3ccc(OCC)cc3)cc2c1=O	-6.9	-12.6%	12.6%	4.1%
Cc1ccc(SCCNC(=O)CN(c2cccc(C)c2C)S(C)(=O)=O)cc1	75.8*	-2.9%	8.3%	17.9%
COC(=O)c1cc2c(C(F)(F)F)cc(-c3ccccc3)cc2n1O	.	-21.3%	.	.
CCOC(=O)c1ccccc1N/C=C/C(=O)c1cccs1	.	.	.	16.4%[1.84 µM]
COc1ccc(-n2ccnc(NCCc3ccc(S(N)(=O)=O)cc3)c2=O)cc1Cl	?	5.1%	-4.8%	-13.6%
CCOc1ccc(NC2SC(=O)N(Cc3ccccc3)C2=O)cc1 (stereo unspecified)	-43.7	39.8µM*[activator]	7.0%	-5.9%
CC(=O)N[C@@H](CC(C)C)C(=O)N[C@@H](CCC(=O)O)C(=O)N[C@@H](CCC(=O)O)C(=O)N[C@@H](CC(=O)O)C(=O)Nc1ccc2c(C(F)(F)F)cc(=O)oc2c1	.	8.6%	.	.
Cc1ccnc(NC(c2ccccc2F)c2ccc3cccnc3c2O)c1 (stereo unspecified)	?	2.7%	-27.7%	?
CCS(=O)(=O)N1CCc2cc(C(=O)Nc3ccc(Br)cc3F)ccc21	74.5*	-6.0%	-9.3%	-6.4%
CCc1ccc(N=C2NC(=O)CC(C(=O)Nc3ccc(OC)cc3)S2)cc1 (stereo unspecified)	91.7*	-17.4%	-0.3%	-1.7%
COc1cccc(CNC(=O)Cn2nc(-c3ccc(Cl)cc3)ccc2=O)c1	76.2*	1.3%	-12.2%	20.2%
COCn1c(-c2ccc(OC)cc2)nc2ccccc21	.	.	14.1µM*	11.2µM*
CCOC(=O)C1CCCN(C(=O)c2cc3c(=O)n(C)c4ccccc4c3s2)C1 (stereo unspecified)	103.3*	?	-9.4%	-14.2%
CCN(CCCNC(=O)c1cc2cc3ccc(OC)cc3nc2s1)c1ccccc1	95.8*	8.2%	-14.0%	?
COc1ccc(NC(=O)c2cccn2-c2nnc(N3CCCCC3)s2)c(OC)c1	-16.7	-5.3%	-28.6%	?
CC1CCC2C(C)(C)CC(C)(CO)C2(O)C1C(=O)O (stereo unspecified)	.	7.3%	.	.
CC(C)c1ccc2c(c1)C(=O)CC1[C@@](C)(C(=O)O)CCC[C@]21C (stereo partly specified)	.	25.0%[53.3 µM]	.	.
SMILES	DRV1 agonist	FH mod	p53null 32C tox	p53null 39C kill
Cc1ccc(S(=O)(=O)Cc2nc(-c3ccc(C(=O)NCc4ccccc4)cc3)oc2C)cc1	77.2*	4.9%	3.3%	28.6%
COc1cc(CN(CCN)C(=O)c2cccs2)ccc1OCc1ccccc1	.	-0.8%	.	.
C[C@@H]1CC[C@@]2(OC1)O[C@H]1C[C@H]3[C@@H]4CC=C5C[C@@H](O)CC[C@]5(C)[C@H]4CC[C@]3(C)[C@H]1[C@@H]2C	.	-1.1%[53.3 µM]	.	.
C[C@@H]1C[C@@H]([C@@H](O)C(C)(C)O)O[C@H]2C[C@@]3(C)C(=C12)C[C@H](O)[C@H]1[C@@]2(C)CCC(=O)C(C)(C)C2CC[C@@]13C (stereo partly specified)	.	2.3%[53.3 µM]	.	.
CC(C)(C)C(=O)Nc1ccc(Cl)c(-c2nc3ccccc3[nH]2)c1	87.8*	-3.7%	0.1%	5.7%
O=C(COc1ccccc1F)Nc1ccc2nc(SCCOc3ccccc3)sc2c1	98.9*	1.8%	-8.2%	-10.2%
COCCCNC(=O)c1sc2nc(C)c(C(=O)Nc3ccc(Cl)cc3)c(-c3ccc(Br)cc3)c2c1N	64.1*	-4.6%	-4.9%	-15.7%
COc1cccc(NS(=O)(=O)c2ccc3c(c2)N(C)C(=O)CC(=O)N3C)c1	1.5	1.7%	-10.4%	-7.4%
CCOC(=O)c1ccccc1NC(=O)CSc1ncc(CO)n1Cc1ccc(C)cc1	73.8*	.	-4.3%	8.2%
Cc1cccc(N(CC(=O)NCCSCc2ccc(Cl)cc2)S(C)(=O)=O)c1C	?	-16.7%	25.3%	16.9%
CC12CCC(OC3OC(CO)C(O)C(OC4OC(CO)C(O)C(O)C4O)C3O)CC1=CCC1C2CCC2(C)/C(=C3/COC(=O)C3)CCC12O (stereo unspecified)	.	5.3%[20.6 µM]	.	.
Cc1ccccc1C(=O)N1CCC(c2nc3ccccc3s2)CC1	?	-5.9%	-6.3%	-27.7%
O=C1COc2nccc(-c3ccccc3F)c2CN1Cc1cc(C(F)(F)F)cc(C(F)(F)F)c1	.	-1.8%	.	.
N#C/C(=C\c1ccc(-c2ccc(C(=O)O)cc2)o1)C(=O)Nc1ccccc1C(=O)O	-2.0	14.1µM*	2.8%	-1.3%
Cc1cc(N2CCN(C)CC2)nc2ccc(NC(=O)Nc3ccc(Cl)cc3)cc12	118.0*	-4.5%	-1.3%	-20.2%
CCC(C)CC(=O)OC1C(=O)C(CO)=CC(O)C1C(C)C (stereo unspecified)	.	-5.8%	.	.
Oc1c(C(c2ccc(Cl)cc2Cl)N2CCOCC2)sc2nc(-c3ccco3)nn12 (stereo unspecified)	89.9*	-2.6%	0.3%	-3.5%
COc1ccc(-c2cc(C(=O)Oc3ccc(Br)cc3)c3ccccc3n2)cc1	-20.0	-13.4%	?	12.6µM*
COc1ccccc1Cc1nc2ccccc2nc1SCC(=O)N1CCC(C)CC1	64.4*	-22.4%	16.7%	29.4%
O=C(c1ccccc1Cl)N1CCC(c2nc3ccccc3s2)CC1	77.9*	-3.0%	-4.7%	4.1%
CC(NC(=O)c1cc2sccc2n1Cc1ccc(F)cc1)c1ccccc1 (stereo unspecified)	99.8*	-2.5%	-3.1%	-10.0%
CCc1ccc(Sc2cc(C(=O)NCc3cccc(OC)c3)c3ccccc3n2)cc1	5.6	-3.8%	-4.0%	3.1%
CCn1nnnc1NCc1ccc(C(C)C)cc1	.	3.9%	.	.
CCc1ccc(NC(=O)C2CCCN(S(=O)(=O)c3cccc4nonc34)C2)cc1 (stereo unspecified)	89.0*	2.2%	-6.8%	-16.1%
CC(C)(CC(=O)NCc1ccc(Cl)cc1Cl)CC1=NS(=O)(=O)c2ccccc2N1	109.5*	-29.3%	5.4%	22.3%
Cc1nc(Nc2n[nH]c3c2CN(C(=O)NC(CN(C)C)c2ccccc2)C3(C)C)c2sccc2n1 (stereo unspecified)	.	-11.4%	.	.

Assay outcomes (PubChem BioAssay)
